Measured values taken from PubChem BioAssay (NCATS).
Results filed as inconclusive are left out. The source made the active and inactive calls. Unless noted, calls come from the whole dose curve; as a rule, active = well fitted curve in the direction sought with a large enough effect; inconclusive = small, poorly fitted or top-dose-only effect, or another doubt; inactive = no such curve, though single readings can be large; an effect the other way counts as inactive or inconclusive.

How the values were obtained:
[1] = target: Lysosomal acid glucosylceramidase (Homo sapiens) (UniProt P04062); assay: Glucocerebrosidase-p2 (AID 348; in the data active = potency below about 10 µM; note: potency is the fitted concentration of half-maximal effect); conditions: purified GBA, blue fluorogenic substrate, 40 min
Chain of Lysosomal acid glucosylceramidase (Homo sapiens) (P04062 whole entry, looked up): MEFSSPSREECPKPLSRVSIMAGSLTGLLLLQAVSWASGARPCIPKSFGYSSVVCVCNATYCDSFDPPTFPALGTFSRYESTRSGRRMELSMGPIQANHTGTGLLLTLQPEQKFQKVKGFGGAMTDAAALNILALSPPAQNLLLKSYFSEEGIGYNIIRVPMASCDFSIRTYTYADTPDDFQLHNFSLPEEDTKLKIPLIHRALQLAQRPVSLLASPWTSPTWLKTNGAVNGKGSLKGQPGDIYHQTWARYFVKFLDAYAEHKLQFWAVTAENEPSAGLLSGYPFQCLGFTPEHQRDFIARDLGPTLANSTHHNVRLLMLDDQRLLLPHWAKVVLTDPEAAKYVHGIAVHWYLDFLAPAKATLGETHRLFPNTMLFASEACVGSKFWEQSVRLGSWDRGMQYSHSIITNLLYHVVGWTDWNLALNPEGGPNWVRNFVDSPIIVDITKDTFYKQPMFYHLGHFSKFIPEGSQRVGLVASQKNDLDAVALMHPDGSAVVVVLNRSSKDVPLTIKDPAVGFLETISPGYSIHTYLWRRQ
Procedure, shortened: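 Compounds titrated from 0.6 nM upwards against 0.2 nM enzyme in pH 5.9 citric acid/KH2PO4, taurocholate, tween-20; blue fluorogenic substrate 80 uM, 40 min room temperature, stopped and read Ex 365/Em 440 for AC50.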

[2] = target: Cytochrome P450 1A2 (Homo sapiens) (UniProt P05177); assay: p450-cyp1a2 (AID 410; calls by dose curve;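 note: -100% = full effect of reference inhibitor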); conditions: recombinant CYP1A2, luciferin-ME demethylation, luminescence; series mostly up to 11.4 µM
Chain of Cytochrome P450 1A2 (Homo sapiens) (P05177 whole entry, looked up): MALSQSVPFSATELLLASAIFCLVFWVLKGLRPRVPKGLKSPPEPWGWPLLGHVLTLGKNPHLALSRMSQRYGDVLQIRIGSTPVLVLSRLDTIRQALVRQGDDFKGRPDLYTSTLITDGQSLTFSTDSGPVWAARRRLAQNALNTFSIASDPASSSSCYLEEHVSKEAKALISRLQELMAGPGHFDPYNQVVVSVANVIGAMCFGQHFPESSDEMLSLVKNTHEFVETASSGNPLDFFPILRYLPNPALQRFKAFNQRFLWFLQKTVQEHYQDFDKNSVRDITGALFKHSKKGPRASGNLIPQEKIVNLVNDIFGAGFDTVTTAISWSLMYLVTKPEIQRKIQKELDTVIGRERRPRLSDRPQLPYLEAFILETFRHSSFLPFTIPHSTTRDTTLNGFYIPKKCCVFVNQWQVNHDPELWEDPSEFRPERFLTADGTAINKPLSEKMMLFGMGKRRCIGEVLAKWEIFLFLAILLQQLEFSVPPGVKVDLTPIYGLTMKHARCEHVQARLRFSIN
Procedure, shortened: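 Inhibition was calculated relative to 57 uM furafylline (full inhibition). The reaction used human CYP1A2 at 20nM with Luciferin-ME at its Km, 100uM, driven by an NADPH-regenerating system for 60 min at room temperature.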

[3] = Cell Viability - BJ (AID 421; calls by dose curve;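 note: potency is the fitted concentration of half-maximal effect; cells exposed to compound for 40 hours at 37 °C before readout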); conditions: BJ fibroblast viability, qHTS
Procedure, shortened: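 Cytotoxicity in human BJ foreskin fibroblasts is scored as loss of cellular ATP after a 40-hour exposure, measured by luciferase luminescence. Controls are DMSO and 100 uM tamoxifen.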

[4] = Cell Viability - Jurkat (AID 426;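 active = dose-dependent loss of cell ATP signal giving a full or clear fitted curve, ranked by lower potency value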; note: potency is the fitted concentration of half-maximal effect); conditions: qHTS
Procedure, shortened: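 Seed 5000 Jurkat E6-1 cells/well; add compound; incubate 40 hr at 37 °C; add CellTiter-Glo; wait 20 min at room temperature; read luminescence. Fit concentration-response with Hill equation for AC50.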

[5] = Cell Viability - Hek293 (AID 427;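 active = compounds whose dose-response curve shows a full or clear partial loss of cell viability, called from curve shape rather than a numeric limit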;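 note: potency is the fitted concentration of half-maximal effect; cells exposed to compound for 40 hours at 37 °C before reading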); conditions: qHTS
Procedure, shortened: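 qHTS, human embryonic kidney (adenovirus-transformed) cells; 40 hr cpd, 37 °C; CellTiter-Glo ATP luminescence. Norm: DMSO = 0, 100 uM tamoxifen = 100% inhibition. Hill-fit AC50.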

[6] = Cell Viability - HepG2 (AID 433; calls by dose curve;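 note: potency is the fitted concentration of half-maximal effect; potency for ATP loss meaning cytotoxicity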); conditions: qHTS
Procedure, shortened: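 In this qHTS format, a 40 h, 37 °C compound incubation of HepG2 cells in complete medium precedes a 20 min CellTiter-Glo step at room temperature. Tamoxifen and doxorubicin serve as positive controls; Hill-equation fits yield AC50.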

[7] = Cell Viability - MRC5 (AID 434; calls by dose curve;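 note: potency is the fitted concentration of half-maximal effect; potency reflects cytotoxicity seen as loss of intracellular ATP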); conditions: MRC5 lung fibroblast viability, qHTS
Procedure, shortened: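 MRC5 normal human lung fibroblasts, 1500 cells/well, exposed to compound for 40 hr at 37 C. Cellular ATP was read by CellTiter-Glo luminescence; data normalized to DMSO and 100 uM tamoxifen, with AC50 from Hill fits.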

[8] = Cell Viability - SK-N-SH (AID 435; calls by dose curve;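 note: potency is the fitted concentration of half-maximal effect; compound exposure lasted 40 h at 37 °C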); conditions: SK-N-SH neuroblastoma cell viability qHTS
Procedure, shortened: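 Human neuroblastoma line, 40 h exposure at 37 °C, ATP quantified via luciferase luminescence; DMSO and 100 uM tamoxifen define 0 and 100% inhibition for AC50 fitting.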

[9] = NFAT Signaling Pathway (AID 444; active = well fitted curve in either direction with a large enough effect, not every such curve was filed as active;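 note: carbachol stimulus at about its EC50 of 1 µM final; % is set by controls: 0 for no effect and ±100 for the full control effect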); conditions: Jurkat NFAT-bla M1, carbachol, beta-lactamase ratio, 5 h; at 7.69 µM (top of the series) unless noted
Procedure, shortened: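 Jurkat cells with NFAT-driven β-lactamase reporter and co-expressed M1 receptor, stimulated with carbachol (final 1 uM, ~EC50), compound titration, 5 h at 37 °C. CCF4 loaded 1 h at RT; 460/530 nm ratio gave %activity and AC50.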

[10] = Stat Signaling Pathway (AID 446; active = well fitted curve in either direction with a large enough effect, not every such curve was filed as active;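 note: ME-180 cervical cancer cells given 40 pM IL-6 alongside compound; SIE-controlled beta-lactamase reporter measured as 460/530 nm FRET emission ratio; % is set by controls: 0 for no effect and ±100 for the full control effect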); conditions: ME-180 SIE beta-lactamase reporter, IL-6 stimulated, 5 h; at 7.69 µM (top of the series) unless noted
Procedure, shortened: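 Screening format detects activators and inhibitors alike: ME-180 SIE-bla cells stimulated at 40 pM IL-6 for 5 hrs with compound, then dual-emission beta-lactamase read at 405 nm excitation.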

[11] = target: Glucocorticoid receptor (Homo sapiens) (UniProt P04150); assay: GR-GFP Redistribution (AID 450;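 active = compounds whose dose series gives a full or clear partial fitted curve of increased nuclear translocation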; note: potency is the fitted concentration of half-maximal effect); conditions: U2OS GR-GFP nuclear translocation, laser cytometry, 2 h
Chain of Glucocorticoid receptor (Homo sapiens) (P04150 whole entry, looked up, the tested form may be a part): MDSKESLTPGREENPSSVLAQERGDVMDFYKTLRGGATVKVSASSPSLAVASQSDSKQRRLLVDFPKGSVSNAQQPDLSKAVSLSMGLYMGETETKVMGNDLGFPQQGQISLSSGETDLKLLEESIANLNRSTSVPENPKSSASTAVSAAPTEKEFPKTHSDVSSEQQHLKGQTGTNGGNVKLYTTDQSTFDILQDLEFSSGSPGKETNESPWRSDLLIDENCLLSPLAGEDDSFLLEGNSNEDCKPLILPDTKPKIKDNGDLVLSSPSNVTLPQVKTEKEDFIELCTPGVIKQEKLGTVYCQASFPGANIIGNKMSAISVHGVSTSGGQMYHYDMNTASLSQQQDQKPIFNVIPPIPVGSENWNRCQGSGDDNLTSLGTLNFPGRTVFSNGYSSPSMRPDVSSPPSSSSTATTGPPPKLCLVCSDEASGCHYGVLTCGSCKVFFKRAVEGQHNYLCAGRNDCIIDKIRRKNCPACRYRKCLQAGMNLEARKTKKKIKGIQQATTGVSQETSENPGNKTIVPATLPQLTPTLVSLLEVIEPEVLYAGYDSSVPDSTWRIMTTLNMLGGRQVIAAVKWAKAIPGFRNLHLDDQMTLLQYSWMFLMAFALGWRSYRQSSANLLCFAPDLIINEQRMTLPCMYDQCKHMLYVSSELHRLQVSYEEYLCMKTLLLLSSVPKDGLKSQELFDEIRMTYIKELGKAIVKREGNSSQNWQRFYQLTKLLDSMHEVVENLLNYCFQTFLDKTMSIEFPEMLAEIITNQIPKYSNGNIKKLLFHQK

[12] = target: Glucocorticoid receptor (Homo sapiens) (UniProt P04150); assay: GR-EFC Redistribution (AID 451; calls by dose curve; note: potency is the fitted concentration of half-maximal effect); conditions: CHO-K1 GR-EFC translocation, beta-gal luminescence, 2 h
Procedure, shortened: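 CHO-K1 cells expressing nuclear EA and GR-ED fragments of b-gal; compounds titrated up to 46 uM final, 2 h at 37 C. GR nuclear translocation read as complemented b-gal luminescence after 1 h RT detection.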

[13] = target: Mitogen-activated protein kinase 10 (Mus musculus) (UniProt Q61831); assay: JNK3 AlphaScreen Assay (AID 530; active = well fitted curve in either direction with a large enough effect, not every such curve was filed as active;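 note: kinase came from lysate of stimulated human HepG2 cells; signal reports phosphorylation of biotinylated GST-cJun 1-79 at Ser73 with 10 µM ATP; % is set by controls: 0 for no effect and ±100 for the full control effect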); conditions: JNK3 lysate, c-Jun phosphorylation; series mostly up to 11.4 µM
Procedure, shortened: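 qHTS format: compounds tested as titrations against IL-1beta/TNF-alpha-activated HepG2 lysate JNK3 with biotin-GST-cJun substrate and 10 uM ATP at room temperature. Loss of anti-phospho-cJun AlphaScreen signal indicates inhibition.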

[14] = Cell Viability - N2a (AID 540); conditions: N2a mouse neuroblastoma cell viability; activity change, negative = cytotoxicity: at 92.2 µM (top of the series);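 note: plate controls were DMSO alone for no effect and tamoxifen control for full effect; nearly all actives have a fitted effect of over 45% in size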
Procedure, shortened: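 First, 1500 N2a cells per well incubate 5 hr at 37 °C; next, compounds are added and incubated 40 hr at 37 °C; finally CellTiter-Glo is added and luminescence read after 20 min, with AC50 derived by Hill modeling.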

[15] = Cell Viability - NIH 3T3 (AID 541); conditions: NIH 3T3 cell viability, qHTS; activity change, negative = cytotoxicity: at 92.2 µM (top of the series);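 note: plate controls were DMSO alone for no effect and tamoxifen positive control for full effect; nearly all actives have a fitted effect of over 25% in size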
Procedure, shortened: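 AC50 values reflect concentration-dependent loss of intracellular ATP in NIH 3T3 cells after 40 hr treatment in complete culture medium, quantified by luciferase-based luminescence.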

[16] = Cell Viability - HUV-EC-C (AID 542); conditions: HUV-EC-C endothelial cell viability, qHTS; series mostly up to 92.2 µM; note: % is set by controls: 0 for no effect and ±100 for the full control effect; nearly all actives have a fitted effect of over 35% in size
Procedure, shortened: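 Decrease in cellular ATP, quantified by luciferase luminescence, reflects toxicity in normal human vascular endothelial HUV-EC-C cells given compound for 40 hr in complete culture medium. Values are AC50s from concentration-response curves.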

[17] = Cell Viability - H-4-II-E (AID 543); conditions: H-4-II-E rat hepatoma viability; series mostly up to 92.2 µM; note: % is set by controls: 0 for no effect and ±100 for the full control effect; nearly all actives have a fitted effect of over 35% in size
Procedure, shortened: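 Here, cytotoxicity is measured in the rat hepatoma line H-4-II-E as loss of intracellular ATP after 40 hr compound treatment, detected by luciferase luminescence.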

[18] = Cell Viability - SH-SY5Y (AID 544); conditions: SH-SY5Y neuroblastoma cell viability; viability change, negative = cytotoxic: at 92.2 µM (top of the series); note: nearly all actives have a fitted effect of over 55% in size
Procedure, shortened: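 Cytotoxicity is scored as a concentration-dependent fall in intracellular ATP in human SH-SY5Y cells treated 40 hr in complete culture medium. Potency is expressed as AC50 from a Hill equation fit.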

[19] = Cell Viability - Renal Proximal Tubule (AID 545); conditions: renal proximal tubule cells viability, primary cells of rat origin; activity change, negative = cytotoxicity: at 91.7 µM (top of the series); note: nearly all actives have a fitted effect of over 40% in size
Procedure, shortened: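 In this qHTS format, normal rat kidney-derived proximal tubule cells in complete culture medium receive compound titrations, then sit 40 hours at 37 °C before luciferase-based ATP quantitation; potency is reported as AC50 from concentration-response curves.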

[20] = Cell Viability - Mesenchymal (AID 546); conditions: mesenchymal cells viability, qHTS; activity change, negative = cytotoxicity: at 91.7 µM (top of the series);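 note: cells exposed to compound for 40 hours before reading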
Procedure, shortened: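 Human kidney mesenchymal cells from normal renal glomeruli, 1000 cells/well, rested 5 hr at 37 °C, then treated 40 hr at 37 °C in complete medium. Cellular ATP read by CellTiter-Glo luminescence; AC50 from Hill-equation fits.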

[21] = target: 3',5'-cyclic-AMP phosphodiesterase 4B (Homo sapiens) (UniProt Q07343); assay: qHTS Assay for Inhibitors of PDE-IV (AID 607; active = well fitted activation curve with a large enough effect in the main read-out, with a control signal flat, not every such curve was filed as active; note: % of control where 0% means no effect); conditions: HEK293 ACTOne CNG channel cells, membrane potential fluorescence; series mostly up to 22.9 µM
Chain of 3',5'-cyclic-AMP phosphodiesterase 4B (Homo sapiens) (Q07343 whole entry, looked up): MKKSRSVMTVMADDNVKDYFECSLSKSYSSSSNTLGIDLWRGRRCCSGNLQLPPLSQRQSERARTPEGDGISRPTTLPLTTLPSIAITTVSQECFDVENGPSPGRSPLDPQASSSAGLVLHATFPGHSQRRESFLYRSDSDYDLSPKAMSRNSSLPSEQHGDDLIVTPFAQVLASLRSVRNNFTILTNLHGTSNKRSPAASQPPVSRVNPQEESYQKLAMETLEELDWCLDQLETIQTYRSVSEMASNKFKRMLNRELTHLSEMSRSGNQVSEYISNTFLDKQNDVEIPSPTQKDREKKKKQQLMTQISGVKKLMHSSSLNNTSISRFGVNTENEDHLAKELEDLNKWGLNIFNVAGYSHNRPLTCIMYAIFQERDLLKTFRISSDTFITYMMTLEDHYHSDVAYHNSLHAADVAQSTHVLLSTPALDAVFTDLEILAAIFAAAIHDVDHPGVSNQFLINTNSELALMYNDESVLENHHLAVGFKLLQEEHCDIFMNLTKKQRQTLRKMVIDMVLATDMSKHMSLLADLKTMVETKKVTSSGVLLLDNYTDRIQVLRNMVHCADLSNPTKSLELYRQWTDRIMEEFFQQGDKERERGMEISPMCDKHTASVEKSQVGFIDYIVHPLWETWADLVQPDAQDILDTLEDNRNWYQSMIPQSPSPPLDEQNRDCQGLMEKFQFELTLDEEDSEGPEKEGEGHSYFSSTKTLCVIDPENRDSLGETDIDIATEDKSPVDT
Procedure, shortened: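 The readout is membrane depolarisation from a cAMP-sensing CNG channel, detected with a potential dye at ex 535/em 590. Cells were HEK293-derived (endogenous PDE-IV) at 1000 cells/well, titrated up to 22.9 uM final.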

[22] = Cellular Toxicity (caspase-3) HepG2 (AID 654); conditions: HepG2 caspase-3 activation, luminescence; series mostly up to 92.2 µM;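 note: cells exposed to compound for 16 hours before reading; 0% = DMSO alone and 100% = caspase signal from 100 µM tamoxifen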
Procedure, shortened: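 qHTS, HepG2, 1500 cells/well, complete medium; cpd 16 h 37 °C; Caspase-Glo 3/7, 20 min RT; lum. Norm: DMSO vs 100 uM tamoxifen; AC50 Hill fit.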

[23] = Cellular Toxicity (caspase-3) Jurkat (AID 655); conditions: Jurkat caspase-3 activation, luminescence; caspase-3 activation: at 92.2 µM (top of the series), DMSO = 0%, tamoxifen = 100%;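 note: cells exposed to compound for 16 h at 37 °C before reading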
Procedure, shortened: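 qHTS in human Jurkat T-cell leukemia line: 16 hr compound treatment at 37 °C, caspase-3/7 activity measured by Caspase-Glo luminescence. AC50 derived from Hill equation.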

[24] = Cellular Toxicity (caspase-3) HUV-EC-C (AID 656); conditions: HUV-EC-C cells, caspase-3 activation (apoptosis); series mostly up to 92.2 µM;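 note: cells exposed to compound for 16 h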
Procedure, shortened: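 Concentration-dependent caspase 3/7 induction was assessed in HUV-EC-C cells exposed for 16 hours. Data scaled between DMSO and tamoxifen (100 uM) controls.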

[25] = Cellular Toxicity (caspase-3) SHSY5Y (AID 657); conditions: SH-SY5Y caspase-3 activation; series mostly up to 91.7 µM;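 note: cells exposed to compound for 16 hours at 37 °C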
Procedure, shortened: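 Readout: caspase-cleaved peptide-aminoluciferin substrate driving luciferase light in SH-SY5Y neuroblastoma cells after 16 h treatment. Response normalized to DMSO and 10 uM staurosporine controls.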

CC(CCC(=O)O)(c1ccc(O)cc1)c1ccc(O)cc1
inactive: Potency [1] > 11.4 µM | Potency [2] | Potency [3] > 92 µM | Potency [4] > 92 µM | Potency [5] > 92 µM | Potency [6] > 92 µM | Potency [7] > 92 µM | Potency [8] > 92 µM | activity change, negative = inhibition [9] 6.62% | activity, negative = inhibition [10] -4.62% | Potency [11] > 46 µM | Potency [12] > 9.22 µM | Potency [13] | activity change, negative = cytotoxicity [14] 8.91% | activity change, negative = cytotoxicity [15] -7.14% | Potency [16] | Potency [17] | Potency [18] | Potency [19] | Potency [20] | Potency [21] | Potency [22] | Potency [23] | Potency [24] | Potency [25]
